We go through 34 targets from the supplement of paper PMC10849652.

Targets with a hit are over-represented here; the source holds about 7,900 in all. About 0.6% of all pairs of compound and target were hits.

UniProt P01112, sequence (P01112 whole entry, looked up): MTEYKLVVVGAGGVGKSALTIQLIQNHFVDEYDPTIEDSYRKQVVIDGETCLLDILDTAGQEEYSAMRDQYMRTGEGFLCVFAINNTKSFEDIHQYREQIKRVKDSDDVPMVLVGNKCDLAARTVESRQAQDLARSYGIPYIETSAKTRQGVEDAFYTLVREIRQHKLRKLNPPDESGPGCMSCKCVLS
UniProt Q49A26, sequence (Q49A26 whole entry, looked up): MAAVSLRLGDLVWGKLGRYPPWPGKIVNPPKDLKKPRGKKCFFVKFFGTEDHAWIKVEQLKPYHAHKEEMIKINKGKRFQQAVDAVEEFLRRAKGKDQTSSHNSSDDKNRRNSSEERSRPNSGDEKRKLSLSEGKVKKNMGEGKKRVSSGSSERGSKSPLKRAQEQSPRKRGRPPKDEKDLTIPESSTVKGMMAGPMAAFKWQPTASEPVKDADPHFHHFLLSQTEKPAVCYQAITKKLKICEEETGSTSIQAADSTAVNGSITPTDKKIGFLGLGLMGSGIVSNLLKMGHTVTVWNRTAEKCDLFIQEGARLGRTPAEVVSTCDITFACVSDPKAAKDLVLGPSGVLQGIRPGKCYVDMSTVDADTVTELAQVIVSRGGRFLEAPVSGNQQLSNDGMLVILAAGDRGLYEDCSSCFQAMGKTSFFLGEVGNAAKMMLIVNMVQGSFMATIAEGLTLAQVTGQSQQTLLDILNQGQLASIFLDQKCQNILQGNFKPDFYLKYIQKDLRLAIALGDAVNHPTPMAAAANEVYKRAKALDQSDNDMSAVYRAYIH
UniProt Q92917, sequence (Q92917 whole entry, looked up): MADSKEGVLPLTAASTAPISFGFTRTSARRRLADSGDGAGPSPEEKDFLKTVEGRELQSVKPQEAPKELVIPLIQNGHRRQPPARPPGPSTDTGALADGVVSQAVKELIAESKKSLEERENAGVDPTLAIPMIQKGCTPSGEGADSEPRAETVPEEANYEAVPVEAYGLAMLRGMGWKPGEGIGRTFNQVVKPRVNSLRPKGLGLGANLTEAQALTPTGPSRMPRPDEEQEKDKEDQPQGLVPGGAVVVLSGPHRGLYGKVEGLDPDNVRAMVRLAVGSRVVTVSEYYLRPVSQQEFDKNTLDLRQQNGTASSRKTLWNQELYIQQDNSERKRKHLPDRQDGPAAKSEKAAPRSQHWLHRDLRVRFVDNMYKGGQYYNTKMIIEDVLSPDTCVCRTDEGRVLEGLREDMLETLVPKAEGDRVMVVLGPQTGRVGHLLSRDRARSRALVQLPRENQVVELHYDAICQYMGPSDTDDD
UniProt Q9UK97, sequence (Q9UK97 whole entry, looked up): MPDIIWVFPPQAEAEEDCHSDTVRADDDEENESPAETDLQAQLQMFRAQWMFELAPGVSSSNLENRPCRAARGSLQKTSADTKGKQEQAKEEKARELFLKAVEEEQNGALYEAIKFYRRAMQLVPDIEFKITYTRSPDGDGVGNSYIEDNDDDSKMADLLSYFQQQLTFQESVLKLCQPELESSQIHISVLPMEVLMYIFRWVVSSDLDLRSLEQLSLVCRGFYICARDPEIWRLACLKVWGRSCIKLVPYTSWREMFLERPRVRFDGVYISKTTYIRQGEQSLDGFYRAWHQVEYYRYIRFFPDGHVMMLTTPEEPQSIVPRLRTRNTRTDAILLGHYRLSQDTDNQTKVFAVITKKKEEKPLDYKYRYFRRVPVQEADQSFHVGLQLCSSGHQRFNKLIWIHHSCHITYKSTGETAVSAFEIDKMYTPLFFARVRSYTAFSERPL
UniProt P37268, sequence (P37268 whole entry, looked up): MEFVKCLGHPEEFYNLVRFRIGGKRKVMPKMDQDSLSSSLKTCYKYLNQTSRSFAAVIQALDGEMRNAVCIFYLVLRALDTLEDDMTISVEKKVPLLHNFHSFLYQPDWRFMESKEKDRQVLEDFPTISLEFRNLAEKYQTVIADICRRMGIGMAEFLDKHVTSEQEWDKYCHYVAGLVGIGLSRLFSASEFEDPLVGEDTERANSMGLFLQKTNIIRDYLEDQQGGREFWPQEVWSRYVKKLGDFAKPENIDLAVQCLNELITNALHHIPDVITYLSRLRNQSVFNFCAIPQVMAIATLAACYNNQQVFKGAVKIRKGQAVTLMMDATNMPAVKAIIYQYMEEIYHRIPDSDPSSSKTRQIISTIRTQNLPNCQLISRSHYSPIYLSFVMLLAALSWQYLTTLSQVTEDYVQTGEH
UniProt P49448, sequence (P49448 whole entry, looked up): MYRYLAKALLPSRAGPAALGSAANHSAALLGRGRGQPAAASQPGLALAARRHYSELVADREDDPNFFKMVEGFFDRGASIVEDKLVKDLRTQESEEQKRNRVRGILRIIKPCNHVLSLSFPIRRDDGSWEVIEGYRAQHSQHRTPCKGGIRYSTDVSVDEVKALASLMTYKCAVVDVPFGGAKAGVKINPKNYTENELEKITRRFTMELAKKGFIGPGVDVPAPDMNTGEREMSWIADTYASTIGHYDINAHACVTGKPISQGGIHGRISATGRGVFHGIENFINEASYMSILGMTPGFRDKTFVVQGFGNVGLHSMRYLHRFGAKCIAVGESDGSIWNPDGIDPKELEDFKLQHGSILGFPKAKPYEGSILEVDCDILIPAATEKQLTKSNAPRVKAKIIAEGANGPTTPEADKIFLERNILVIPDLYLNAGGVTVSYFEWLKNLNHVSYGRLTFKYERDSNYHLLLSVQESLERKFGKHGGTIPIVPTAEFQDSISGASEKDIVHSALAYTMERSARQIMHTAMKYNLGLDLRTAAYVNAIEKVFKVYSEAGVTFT
UniProt O75146, sequence (O75146 whole entry, looked up): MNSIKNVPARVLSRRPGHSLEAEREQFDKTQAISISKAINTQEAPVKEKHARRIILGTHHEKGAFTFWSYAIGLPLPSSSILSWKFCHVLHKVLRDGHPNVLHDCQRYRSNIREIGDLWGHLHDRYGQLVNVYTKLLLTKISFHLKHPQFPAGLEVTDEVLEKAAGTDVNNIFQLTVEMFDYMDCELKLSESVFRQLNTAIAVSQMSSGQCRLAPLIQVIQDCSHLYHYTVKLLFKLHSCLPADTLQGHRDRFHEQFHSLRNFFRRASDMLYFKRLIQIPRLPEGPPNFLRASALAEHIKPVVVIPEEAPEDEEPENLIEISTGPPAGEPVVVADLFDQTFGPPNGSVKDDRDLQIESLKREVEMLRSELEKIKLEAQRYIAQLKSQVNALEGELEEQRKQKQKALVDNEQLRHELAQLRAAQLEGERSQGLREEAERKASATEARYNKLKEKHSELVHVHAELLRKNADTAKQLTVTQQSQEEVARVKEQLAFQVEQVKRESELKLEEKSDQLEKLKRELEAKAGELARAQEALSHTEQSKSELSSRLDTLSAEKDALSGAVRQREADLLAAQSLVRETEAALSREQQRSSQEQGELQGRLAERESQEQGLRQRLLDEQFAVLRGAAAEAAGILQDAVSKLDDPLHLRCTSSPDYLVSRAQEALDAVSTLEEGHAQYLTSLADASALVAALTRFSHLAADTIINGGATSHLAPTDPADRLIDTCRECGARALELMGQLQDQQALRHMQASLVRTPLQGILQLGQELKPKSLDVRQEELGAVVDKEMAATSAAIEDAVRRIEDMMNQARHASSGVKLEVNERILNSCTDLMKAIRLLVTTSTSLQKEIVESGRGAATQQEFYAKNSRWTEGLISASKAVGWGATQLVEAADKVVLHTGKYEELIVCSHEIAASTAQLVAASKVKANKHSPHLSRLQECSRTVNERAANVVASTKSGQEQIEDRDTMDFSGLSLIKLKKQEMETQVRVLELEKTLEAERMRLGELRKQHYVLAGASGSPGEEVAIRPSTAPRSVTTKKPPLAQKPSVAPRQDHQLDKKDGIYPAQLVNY
UniProt Q7Z4V5, sequence (Q7Z4V5 whole entry, looked up): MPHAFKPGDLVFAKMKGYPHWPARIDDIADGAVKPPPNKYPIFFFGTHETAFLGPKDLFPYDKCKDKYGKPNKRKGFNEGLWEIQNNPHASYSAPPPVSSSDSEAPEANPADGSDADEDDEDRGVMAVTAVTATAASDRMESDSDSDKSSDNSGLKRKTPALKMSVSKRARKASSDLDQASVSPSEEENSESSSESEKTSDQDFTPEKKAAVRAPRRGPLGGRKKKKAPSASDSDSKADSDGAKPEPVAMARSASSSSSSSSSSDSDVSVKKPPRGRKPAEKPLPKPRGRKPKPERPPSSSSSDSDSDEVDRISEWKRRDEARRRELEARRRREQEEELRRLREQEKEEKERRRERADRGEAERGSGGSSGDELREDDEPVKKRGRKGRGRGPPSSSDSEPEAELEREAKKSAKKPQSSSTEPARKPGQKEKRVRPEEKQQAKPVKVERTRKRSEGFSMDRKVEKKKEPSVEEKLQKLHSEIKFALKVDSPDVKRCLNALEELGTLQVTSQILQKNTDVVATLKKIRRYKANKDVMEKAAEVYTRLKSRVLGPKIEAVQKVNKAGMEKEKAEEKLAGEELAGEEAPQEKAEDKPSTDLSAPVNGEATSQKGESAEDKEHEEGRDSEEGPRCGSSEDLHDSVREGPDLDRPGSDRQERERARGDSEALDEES
UniProt P55084, sequence (P55084 whole entry, looked up): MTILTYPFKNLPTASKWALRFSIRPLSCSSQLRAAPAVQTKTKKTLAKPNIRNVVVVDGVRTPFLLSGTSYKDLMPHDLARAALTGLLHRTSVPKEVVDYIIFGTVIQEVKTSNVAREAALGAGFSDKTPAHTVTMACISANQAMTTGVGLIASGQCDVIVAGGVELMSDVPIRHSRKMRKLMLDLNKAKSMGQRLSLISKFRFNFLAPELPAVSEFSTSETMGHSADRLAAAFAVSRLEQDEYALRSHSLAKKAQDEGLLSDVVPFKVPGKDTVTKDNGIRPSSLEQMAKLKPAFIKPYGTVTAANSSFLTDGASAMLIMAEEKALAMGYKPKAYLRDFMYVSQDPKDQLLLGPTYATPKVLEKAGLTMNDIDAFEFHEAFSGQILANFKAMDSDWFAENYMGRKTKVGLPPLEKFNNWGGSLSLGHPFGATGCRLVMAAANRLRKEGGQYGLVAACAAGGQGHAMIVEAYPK

Compound in one test: Cc1nc(Nc2ncc(C(=O)Nc3c(C)cccc3Cl)s2)cc(N2CCN(CCO)CC2)n1 [dasatinib]
The test can be described thus: log2 fold change, soluble protein after heating vs DMSO (PISA); higher = thermal stabilisation; K562 cells, 10 uM, 30 min; active = over 0.2 and 3.5 SD of the protein, either way, in both replicates (recomputed). The procedure, abridged:
(§1)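 Thermal stability values are relative to control samples and come from duplicates. They are expressed as log2 fold changes. For measurement, K562 cells (2×10^6 cells/mL) received 10 μM compound for 30 min, and aliquots were heated for 3 min over 48°C-58°C, pooled, and extracted at 4°C in PBS with 0.5% NP-40. Soluble protein, the supernatant after 21,000xg for 90 min, was quantified by TMTpro 16plex LC-MS/MS with equalised channel sums.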
With IGF2BP2 (UniProt Q9Y6M1), the log2 fold change is 0.038 (inactive).
The same measure, in the same setting: as for FARS2 (UniProt O95363), the figure is -0.058 (inactive).
HECTD1 (UniProt Q9ULT8): the log2 fold change was -0.104 (inactive).
Still for that read-out and setting: the value for HRAS (UniProt P01112) was 0 (inactive).
With HMG20A (UniProt Q9NP66), the log2 fold change was 0.052 (inactive).
The same measure, in the same setting: the value for GCC2 (UniProt Q8IWJ2) was -0.011 (inactive); that for GAPVD1 isoform 6 (UniProt Q14C86) was -0.15 (inactive); that for GSTP1 (UniProt P09211) was -0.014 (inactive).
The same measure, in the same setting: the value for GYS1 (UniProt P13807) was 0.172 (inactive); that for FBXO9 (UniProt Q9UK97) was -0.056 (inactive).
Turning to HOMER1 (UniProt Q86YM7), the log2 fold change was -0.054 (inactive).
On the same count and under the same terms, as for GLYR1 (UniProt Q49A26), the figure is 0.067 (inactive); as for HIP1 (UniProt O00291), 0.004 (inactive).
The same measure, in the same setting: as for HDGFL2 (UniProt Q7Z4V5), the figure is 0.035 (inactive).
Still for that read-out and setting: as for GTF2E2 (UniProt P29084), the figure is -0.241 (inactive).
On to HIP1R (UniProt O75146), for which the log2 fold change is -0.144 (inactive).
The same measure, in the same setting: the value for FDFT1 (UniProt P37268) was 0.023 (inactive); that for HNRNPK isoform 2 (UniProt P61978) was -0.072 (inactive); that for GLRX3 (UniProt O76003) was -0.054 (inactive).
Still for that read-out and setting: as for HRC (UniProt P23327), the figure is 0.055 (inactive).
On the same count and under the same terms, as for GNL1 (UniProt P36915), the figure is -0.084 (inactive); as for GTF3C4 (UniProt Q9UKN8), -0.024 (inactive).
As to FECH isoform 2 (UniProt P22830), the log2 fold change is 0.46 (inactive).
As to GPD1 (UniProt P21695), the log2 fold change is 0.061 (inactive).
GPKOW (UniProt Q92917): the log2 fold change was -0.326 (active).
Still for that read-out and setting: the value for FBL (UniProt P22087) was 0.454 (inactive); that for GLUD2 (UniProt P49448) was -0.021 (inactive).
Still for that read-out and setting: as for HP1BP3 (UniProt Q5SSJ5), the figure is 0.009 (inactive); as for HADHB (UniProt P55084), -0.072 (inactive); as for HSPA8 (UniProt E9PK54), 0.011 (inactive).
In the case of FERMT3 (UniProt Q86UX7), the log2 fold change is -0.075 (inactive).
Same read-out and setting: as for GDI1 (UniProt P31150), the figure is -0.053 (inactive).
Still for that read-out and setting: the value for FOXK1 (UniProt P85037) was 0.128 (inactive).
On to FNTB (UniProt P49356), for which the log2 fold change was 0.22 (inactive).

Compound in a further test: Cc1ncc(-c2ccnc(Nc3ccc(S(C)(=O)=O)cc3)n2)n1C(C)C
The test is described as above. The procedure, abridged:
as §1
For IGF2BP2 (UniProt Q9Y6M1), the log2 fold change was -0.039 (inactive).
Consider FARS2 (UniProt O95363), for which the log2 fold change was -0.097 (inactive).
In the case of HECTD1 (UniProt Q9ULT8), the log2 fold change was -0.022 (inactive).
On the same count and under the same terms, as for HRAS (UniProt P01112), the figure is 0.003 (inactive); as for HMG20A (UniProt Q9NP66), -0.012 (inactive).
Same read-out and setting: the value for GCC2 (UniProt Q8IWJ2) was 0.119 (inactive); that for GAPVD1 isoform 6 (UniProt Q14C86) was -0.017 (inactive); that for GSTP1 (UniProt P09211) was 0.007 (inactive).
Same read-out and setting: the value for GYS1 (UniProt P13807) was -0.036 (inactive).
Regarding FBXO9 (UniProt Q9UK97), the log2 fold change is -0.113 (inactive).
Still for that read-out and setting: as for HOMER1 (UniProt Q86YM7), the figure is -0.008 (inactive); as for GLYR1 (UniProt Q49A26), -0.004 (inactive); as for HIP1 (UniProt O00291), -0.079 (inactive).
Still for that read-out and setting: as for HDGFL2 (UniProt Q7Z4V5), the figure is -0.029 (inactive); as for GTF2E2 (UniProt P29084), 0.005 (inactive); as for HIP1R (UniProt O75146), -0.019 (inactive).
Same read-out and setting: the value for FDFT1 (UniProt P37268) was -0.019 (inactive).
Take HNRNPK isoform 2 (UniProt P61978): the log2 fold change was -0.136 (inactive).
On the same count and under the same terms, the value for GLRX3 (UniProt O76003) was 0.015 (inactive); that for HRC (UniProt P23327) was -0.039 (inactive); that for GNL1 (UniProt P36915) was 0.054 (inactive).
Still for that read-out and setting: as for GTF3C4 (UniProt Q9UKN8), the figure is 0.036 (inactive).
Still for that read-out and setting: as for FECH isoform 2 (UniProt P22830), the figure is 0.134 (inactive); as for GPD1 (UniProt P21695), -0.017 (inactive).
As for GPKOW (UniProt Q92917), the log2 fold change is -0.025 (inactive).
As for FBL (UniProt P22087), the log2 fold change is -0.01 (inactive).
Still for that read-out and setting: as for GLUD2 (UniProt P49448), the figure is -0.031 (inactive).
On the same count and under the same terms, as for HP1BP3 (UniProt Q5SSJ5), the figure is 0.125 (inactive).
Still for that read-out and setting: as for HADHB (UniProt P55084), the figure is 0.032 (inactive); as for HSPA8 (UniProt E9PK54), 0.072 (inactive); as for FERMT3 (UniProt Q86UX7), -0.015 (inactive).
Turning to GDI1 (UniProt P31150), the log2 fold change is -0.024 (inactive).
The same measure, in the same setting: as for FOXK1 (UniProt P85037), the figure is -1.19 (active); as for FNTB (UniProt P49356), -0.056 (inactive).

Compound in a further test: Cn1cc(-c2ccc3c(c2)CCN3C(=O)Cc2cccc(C(F)(F)F)c2)c2c(N)ncnc21
Described as above. The procedure, abridged:
as §1
Consider IGF2BP2 (UniProt Q9Y6M1), for which the log2 fold change is -0.228 (inactive).
The same measure, in the same setting: as for FARS2 (UniProt O95363), the figure is 0.039 (inactive); as for HECTD1 (UniProt Q9ULT8), -0.058 (inactive); as for HRAS (UniProt P01112), 0.041 (inactive).
On the same count and under the same terms, the value for HMG20A (UniProt Q9NP66) was -0.05 (inactive); that for GCC2 (UniProt Q8IWJ2) was -0.032 (inactive); that for GAPVD1 isoform 6 (UniProt Q14C86) was -0.043 (inactive).
GSTP1 (UniProt P09211): the log2 fold change is 0.032 (inactive).
The same measure, in the same setting: the value for GYS1 (UniProt P13807) was -0.266 (inactive); that for FBXO9 (UniProt Q9UK97) was -0.236 (inactive).
The same measure, in the same setting: as for HOMER1 (UniProt Q86YM7), the figure is 0.003 (inactive).
Turning to GLYR1 (UniProt Q49A26), the log2 fold change was -0.004 (inactive).
Still for that read-out and setting: as for HIP1 (UniProt O00291), the figure is -0.009 (inactive).
On the same count and under the same terms, as for HDGFL2 (UniProt Q7Z4V5), the figure is -0.018 (inactive); as for GTF2E2 (UniProt P29084), -0.016 (inactive).
In the case of HIP1R (UniProt O75146), the log2 fold change was 0.022 (inactive).
Still for that read-out and setting: the value for FDFT1 (UniProt P37268) was 0.111 (inactive); that for HNRNPK isoform 2 (UniProt P61978) was 0.031 (inactive); that for GLRX3 (UniProt O76003) was -0.015 (inactive).
On the same count and under the same terms, the value for HRC (UniProt P23327) was -0.038 (inactive).
Same read-out and setting: the value for GNL1 (UniProt P36915) was 0.047 (inactive).
With GTF3C4 (UniProt Q9UKN8), the log2 fold change was -0.017 (inactive).
Still for that read-out and setting: as for FECH isoform 2 (UniProt P22830), the figure is 0.549 (inactive).
Still for that read-out and setting: as for GPD1 (UniProt P21695), the figure is 0.238 (inactive).
On to GPKOW (UniProt Q92917), for which the log2 fold change was 0.114 (inactive).
The same measure, in the same setting: as for FBL (UniProt P22087), the figure is -0.337 (inactive).
The same measure, in the same setting: the value for GLUD2 (UniProt P49448) was 0.265 (active); that for HP1BP3 (UniProt Q5SSJ5) was -0.045 (inactive); that for HADHB (UniProt P55084) was 0.155 (inactive).
Same read-out and setting: the value for HSPA8 (UniProt E9PK54) was -0.409 (active); that for FERMT3 (UniProt Q86UX7) was 0.029 (inactive).
Regarding GDI1 (UniProt P31150), the log2 fold change was 0.035 (inactive).
With FOXK1 (UniProt P85037), the log2 fold change was 0.312 (inactive).
Same read-out and setting: the value for FNTB (UniProt P49356) was 0.196 (inactive).
